Source: PubChem BioAssay (National Center for Advancing Translational Sciences (NCATS))
RGS12 GoLoco inh – RGS12 GoLoco-Gai1 interaction inhibition; 0.44% of 230,000 active; Gai1:RGS12 GoLoco peptide FP, rhodamine, 10 min; Potency, µM (highest dose often 61.6 µM), without a hit: at the highest dose activity, negative = inhibition, usual class: inhibitors; P63096; active = well fitted inhibition curve with a large enough effect, not every such curve was filed as active; inactive = no such curve, though single readings can be large or run the other way; also: nearly all actives have a fitted effect of over 30% in size
TRb SRC2 PPI – inhibitors of human thyroid hormone receptor beta-SRC2 interaction; TRbeta-SRC2 peptide binding, fluorescence polarization; receptor liganded with 1 µM T3; Potency, µM (doses to about 106 µM), for the others: at the highest dose activity change, negative = inhibition, usual class: inhibitors; 0.065% of 280,000 active;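 also: plate controls were bound peptide for no effect and peptide without receptor for full effect; nearly all actives have a fitted effect of over 50% in size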
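TRb LBD 0.6 uM + Texas Red SRC2 peptide 20 nM, 1 uM T3, Tris buffer w/ 5% DMSO; compound pinned, 5 h RT; FP read ex 555/em 632; normalized to unbound and bound controls.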
GCN5L2 inh – blocks human GCN5L2 histone acetyltransferase. GCN5L2 HAT assay, ThioGlo1 CoA-SH fluorescence. Q92830. Potency, µM (titrated, usually from 58.9 µM), without a hit: top-dose activity change, negative = inhibition, actives largely listed as inhibitors. 0.21% of 390,000 active
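ThioGlo1-coupled HAT assay: 20nM GCN5L2, 70uM acetyl-CoA, 75uM H3(1-25) peptide, pH 7.5. Fluorescence read at 340/540nm at start and after 20 min at room temperature.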
VDR inh – vitamin D3 receptor (human) inhibition; VDR-SRC2-3 peptide fluorescence polarization, 2 h; Potency, µM, for inactives: max response, negative = inhibition, usual class: inhibitors; 0.93% of 400,000 active
Target sequence (P11473 whole entry, looked up): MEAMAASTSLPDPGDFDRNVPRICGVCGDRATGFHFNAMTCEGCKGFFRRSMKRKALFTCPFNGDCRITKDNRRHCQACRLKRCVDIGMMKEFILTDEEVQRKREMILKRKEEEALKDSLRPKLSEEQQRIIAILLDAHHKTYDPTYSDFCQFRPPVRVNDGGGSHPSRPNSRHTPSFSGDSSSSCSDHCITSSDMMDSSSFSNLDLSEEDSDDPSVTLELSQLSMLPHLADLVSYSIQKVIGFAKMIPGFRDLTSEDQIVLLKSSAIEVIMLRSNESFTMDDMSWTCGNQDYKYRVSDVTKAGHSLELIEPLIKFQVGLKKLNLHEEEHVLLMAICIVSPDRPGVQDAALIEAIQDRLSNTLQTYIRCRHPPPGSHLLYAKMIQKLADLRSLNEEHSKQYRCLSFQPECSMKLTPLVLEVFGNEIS
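Inhibition of the VDR/SRC2-3 peptide interaction is quantified by fluorescence polarization. Compounds (23 nl, pintool) incubate with the reagents for 2 hours at ambient room temperature.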
TR SRC2 fluor cs – Texas Red fluorescence interference in TRb-SRC2 counter-screen. 0.29% of 280,000 active. Potency, µM (doses to about 106 µM), without a hit: at the highest dose fluorescence change, negative = quenching. TRb/SRC2 Texas Red total fluorescence interference. AID 1479; active = well fitted curve in either direction with a large enough effect; inconclusive = small, poorly fitted or top-dose-only effect
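Human TRb ligand-binding domain at 0.6 uM with 20 nM Texas Red SRC2 peptide in Tris buffer containing 1 uM T3 and 5% DMSO, incubated with compound 5 h at ambient temperature. Total fluorescence (555/632 nm) calculated as parallel + 2 × perpendicular.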
An asterisk follows results filed as active; i = inactive; ? = inconclusive; nt = no result shown; ! = not active in a repeat; [ ] = dose if it differs, or a comment. A selection: hits, their analogues and other compounds. The true share with any hit is near 1.2%. Unless noted, calls follow the shape of the dose curve; as a rule, active = well fitted curve in the direction sought with a large enough effect; inconclusive = small, poorly fitted or top-dose-only effect, or another doubt; inactive = no such curve, though single readings can be large; an effect the other way counts as inactive or inconclusive. Unless noted, % is scaled to controls: 0 for no effect and ±100 for the full control effect; potency is read from the fitted curve at half-maximal effect.

SMILES	RGS12 GoLoco inh	TRb SRC2 PPI	GCN5L2 inh	VDR inh	TR SRC2 fluor cs
COc1cc(CNc2ccc(N3CCCC3)cc2)ccc1OCc1ccccc1	22%	-23%	40%	35µM*	20%
COc1ccc(-c2cn3c(n2)sc2cc(C(=O)Nc4cccc(OC)c4)ccc23)cc1	nt	-3%	-12%	-1%	-17%
N#Cc1cccc(-c2nc(NCc3ccccc3)c3ccccc3n2)c1	8%	nt	?	45µM*	nt
CC[C@H](C)[C@H](N)C(=O)N[C@@H](CC(N)=O)C(=O)N1CCC[C@H]1C(=O)N[C@H](C(=O)N[C@@H](Cc1ccc(O)cc1)C(=O)N[C@@H](CCCN=C(N)N)C(=O)N[C@@H](CC(C)C)C(=O)N[C@@H](CCCN=C(N)N)C(=O)N[C@@H](Cc1ccc(O)cc1)C(N)=O)[C@@H](C)CC	nt	7%	-2%	0%	0%
CCCCCCCCCCCCCC[C@@H](O)[C@@H](O)[C@H](CO)NC(C)=O	nt	0%	-20%	-9%	-28%
CCCCc1nc2c(c3c1C[C@H](C)OC3)CN(C(=O)NCCCC(=O)OCC)CC2	6%[14.2 µM]	-1%[11.2 µM]	nt	nt	-5%[11.2 µM]
CCCCCCC(C)(C)S	nt	-1%[201 µM]	nt	nt	-6%[201 µM]
O=C1c2ccccc2-c2onc3ccc(NCCCn4ccnc4)c1c23	i	16µM*	-6%	-25%	45µM*[fluorescent]
NCCCCCCC(O)(P(=O)(O)O)P(=O)(O)O	nt	-5%	-2%	11%	1%
COc1c(Br)cc(Br)cc1C(=O)O	-7%	-20%	-11%	-16%	6%
COC(=O)/C=C/c1cccc(N(Cc2ccc(-c3ccc(N(C)C)cc3)cc2)C(=O)C2CCCCC2)c1	nt	5%	-28%	0%	1%
Cc1ccc(S(=O)(=O)CCNC(=O)Cc2ccccc2)cc1	4%	6%	-12%	56µM*	-5%
O=C1N/C(=C/c2ccc(N3CCOCC3)o2)C(=O)N1c1ccccc1	24%	-3%	-5%	45µM*	1%
Nc1cc(S(N)(=O)=O)ccc1SSc1ccc(S(N)(=O)=O)cc1N	-8%[14.2 µM]	nt	nt	nt	nt
N#CCCSC(=S)[C@H]1CCCC1=N	2%[14.2 µM]	nt	nt	nt	nt
O=C(COC(=O)Cc1ccsc1)Nc1cccc(F)c1	nt	nt	-4%	89µM*	nt
COc1cc(C(CCN2CCCC2)c2c(OC)cc(OC)c3c2OC(=O)CC3c2ccc(N(C)C)cc2)cc(OC)c1OC (configuration not stated)	nt	6%	nt	-5%	-1%
O=c1[nH]c(=S)[nH]c(-c2ccccc2)c1Cc1c(O)ccc2ccccc12	7%[14.2 µM]	nt	?	22µM*	nt
NC(=O)CSc1nc2scc(-c3ccco3)c2c(=O)n1-c1ccccc1	-6%	4%	-21%	79µM*	-7%
COc1ccccc1/C=C/C(C)=O	8%	1%	-6%	6%	-3%
Cc1ccc(NC(=O)C(=Cc2ccc(C(=O)O)cc2)C(=O)Nc2ccc(C)cc2C)c(C)c1	-2%	-1%	-8%	25µM*	0%
CC(C)C(NC(=O)c1cccnc1)C(=O)O (configuration not stated)	7%	2%	2%	79µM*	-2%
Cn1cc(S(=O)(=O)c2cccc(Cl)c2)c(=O)c2cc(F)c(N3CCN(c4ccccc4)CC3)cc21	nt	-30%	-3%	19%	158µM*[quencher]
CCOC(=O)CCN1C(=O)[C@@H]2[C@H]3C(=CC[C@H]2C1=O)C(=O)[C@H]1O[C@H]1[C@H]3O	nt	-6%[11.2 µM]	nt	nt	-3%[11.2 µM]
C#CCCCO/N=C1/C[C@@H](O)[C@@H](O)[C@@H]2[C@@H]3C(=O)N(c4cccc(Oc5ccccc5)c4)C(=O)[C@H]3CC[C@@H]12	nt	6%[11.2 µM]	nt	nt	-4%[11.2 µM]
SMILES	RGS12 GoLoco inh	TRb SRC2 PPI	GCN5L2 inh	VDR inh	TR SRC2 fluor cs
Nc1nc(Sc2c([N+](=O)[O-])cc(C(F)(F)F)cc2[N+](=O)[O-])n[nH]1	-1%	0%	?	32µM*	-4%
C=C1c2cccc(O)c2C(O)=C2C(=O)[C@@]3(O)C(O)=C(C(N)=O)C(=O)[C@@H](N(C)C)[C@@H]3[C@@H](O)[C@H]12	23%[21.6 µM]	3%[53 µM]	3.5µM*	?	?
COc1cc(N=C(N)N=C(N)N)c2ncccc2c1	3%[14.2 µM]	nt	nt	nt	nt
CC(=O)[C@]1(O)Cc2c(O)c3c(c(O)c2[C@@H](O[C@H]2C[C@H](N)[C@H](O)[C@H](C)O2)C1)C(=O)c1ccccc1C3=O	1.6µM*	?	?	?	45µM*[fluorescent]
c1ccc(B(c2ccccc2)c2ccccc2)cc1	nt	2%[201 µM]	nt	nt	1%[201 µM]
CCN1CC2=C(OC(N)=C(C#N)C2c2ccccc2)/C(=C\c2ccccc2)C1 (configuration not stated)	68%	45µM*	-3%	10%	45µM*[fluorescent]
O=S(=O)(c1ccc2ncsc2c1)N1CCN(c2nc(-c3cccs3)nc3ccccc23)CC1	nt	nt	nt	-24%	nt
Cc1cc(O)c(C(C)C)cc1N=Cc1ccc(N(C)C)cc1	nt	nt	nt	45µM*	nt
O=C(c1ccc(N2C(=O)C3C4CC(C(Br)C4Br)C3C2=O)cc1)N1CCCCC1 (configuration not stated)	nt	nt	0.79µM*	-14%	nt
O=C(NC1CCCCCC1)c1ccc2c(c1)sc1nc(-c3ccc(F)cc3)cn12	nt	-12%	-1%	-3%	1µM*[quencher]
O=C(c1ccc(Nc2nccc(-c3cc4ccccc4s3)n2)cc1)N1CCC(N2CCCC2)CC1	nt	16%	0%	45%	-11%
O=C(O)CCCCCCC(=O)O	nt	1%[201 µM]	nt	nt	3%[201 µM]
CC(C)(C)c1ccc(-n2nc(C(N)=O)c(O)cc2=O)cc1	-1%	-8%	-4%	?	0%
C[C@H](N)C(=O)NCC(=O)N[C@H]1CSSC[C@@H](C(=O)O)NC(=O)[C@H](CO)NC(=O)[C@H]([C@@H](C)O)NC(=O)[C@H](Cc2ccccc2)NC(=O)[C@H]([C@@H](C)O)NC(=O)[C@H](CCCCN)NC(=O)[C@H](Cc2c[nH]c3ccccc23)NC(=O)[C@H](Cc2ccccc2)NC(=O)[C@H](Cc2ccccc2)NC(=O)[C@H](CC(N)=O)NC(=O)[C@H](CCCCN)NC1=O	nt	nt	49%	0%	nt
Cc1cc(C)cc(S(=O)(=O)c2cn(C)c3cc(N4CCN(C)CC4)c(F)cc3c2=O)c1	nt	nt	-17%	-12%	nt
Cn1c(C(=O)NCc2cccs2)cc2c(=O)n(C)c3ccccc3c21	2%	-2%	1%	-15%	-2%
O=C(Nc1cc(S(=O)(=O)N2CCOCC2)ccc1N1CCCCC1)c1ccccc1	nt	nt	-6%	-12%	nt
CCOC(=O)N[C@H](Cc1c[nH]c2ccccc12)C(=O)Nc1cccc(Cl)c1	nt	2%	2%	-8%	-3%
COCCCNC(=O)C1CCN(C(=O)c2cnn(-c3ccccc3)c2-n2cccc2)CC1	nt	3%	2%	14%	1%
CCCCOc1ccc(C(=O)CCN2CCCCC2)cc1	-9%	?	2%	4.5µM*	3%
OCc1ccc(O)c2ncccc12	6%	-10%	-1%	11%	-3%
CCOC(=O)c1c(C)oc2nc(C)nc(N3CCN(c4ccc(C)cc4C)CC3)c12	nt	-11%	-1%	19%	447µM*[quencher]
COc1ccc(CCNC(=O)c2cc(Nc3ccccc3)nc3ccccc23)cc1OC	nt	-18%	?	9%	0.0008µM*[quencher]
CCCCCCC(=O)N(O)C1CC(=O)N(c2ccc(C)cc2)C1=O (configuration not stated)	-27%	-3%	3%	32µM*	-1%
CO/N=C(/C(=O)N[C@@H]1C(=O)N2C(C(=O)O)=C(CSc3nc(C)c(CC(=O)O)s3)CS[C@H]12)c1csc(N)n1	nt	nt	-8%	35µM*	nt
CC1=NNC(=O)C1C(c1ccc(Cl)cc1)C(C#N)C#N (configuration not stated)	5%	0%	-1%	79µM*	-4%
CCS(=O)(=O)N1CC(=O)N(c2ccc(Cl)cc2)C(C)(C(=O)NC2CCCCCC2)C1 (configuration not stated)	nt	-5%	-1%	1%	18µM*[quencher]
CCOC(=O)N1C/C(=C\c2ccccc2)C(=O)/C(=C/c2ccccc2)C1	1%	1%	-2%	?	0%
Oc1ccc2cc(SSc3ccc4cc(O)ccc4c3)ccc2c1	-2%	17%	nt	nt	-19%
C1CNCCNCCCNCCNC1	9%	-9%	0%	nt	-4%
